Data: article PMC7862700, “An all-to-all approach to the identification of sequence-specific readers for epigenetic DNA modifications on cytosine”

Legend:
Assay in all cases: DAPPL (digital affinity profiling via proximity ligation, sequencing); 10 mM Tris-HCl pH 7.5, 50 mM NaCl, 1 mM DTT, 4% glycerol, room temperature, 30 min; GST-TFs on glutathione beads, 16-mer random dsDNA library, 0.1% formaldehyde crosslink after washing; high values mean tight binding
FLI1 = target: T1, FLI1 (Homo sapiens, UniProt Q01543 1-452); details: protein: recombinant; tags: N-terminal GST; dsDNA, one strand shown
T1 sequence: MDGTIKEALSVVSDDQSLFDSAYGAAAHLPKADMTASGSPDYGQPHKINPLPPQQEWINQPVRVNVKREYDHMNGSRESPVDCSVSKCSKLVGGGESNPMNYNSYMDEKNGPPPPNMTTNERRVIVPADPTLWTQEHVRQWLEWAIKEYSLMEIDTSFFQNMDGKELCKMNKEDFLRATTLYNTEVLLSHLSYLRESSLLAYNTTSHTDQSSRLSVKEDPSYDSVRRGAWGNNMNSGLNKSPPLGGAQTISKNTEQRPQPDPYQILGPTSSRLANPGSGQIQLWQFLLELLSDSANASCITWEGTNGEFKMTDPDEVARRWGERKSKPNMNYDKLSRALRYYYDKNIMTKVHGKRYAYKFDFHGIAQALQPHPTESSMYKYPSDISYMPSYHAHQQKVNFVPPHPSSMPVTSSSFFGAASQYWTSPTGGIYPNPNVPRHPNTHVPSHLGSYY
Method in brief: (§1)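 After expression in yeast as GST fusions, human transcription factors were bound to glutathione beads, DNA-barcoded and mixed with a tag-only sample. The pools were incubated with 200 nmole of a 16-mer random double-stranded DNA library in Tris/NaCl/DTT/glycerol buffer (30 min, room temperature), washed and crosslinked with 0.1% formaldehyde. Proximity ligation with BsaI/T4 ligase ran for 1 h at 37 °C, before PCR amplification and sequencing on an Illumina NextSeq500. Binding signal is a hexamer's read frequency for a factor divided by its frequency for the tag-only sample.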

ELK1 = target: T2, ELK1 (Homo sapiens, UniProt P19419 1-428); details: protein: recombinant; tags: N-terminal GST; dsDNA, one strand shown
T2 sequence: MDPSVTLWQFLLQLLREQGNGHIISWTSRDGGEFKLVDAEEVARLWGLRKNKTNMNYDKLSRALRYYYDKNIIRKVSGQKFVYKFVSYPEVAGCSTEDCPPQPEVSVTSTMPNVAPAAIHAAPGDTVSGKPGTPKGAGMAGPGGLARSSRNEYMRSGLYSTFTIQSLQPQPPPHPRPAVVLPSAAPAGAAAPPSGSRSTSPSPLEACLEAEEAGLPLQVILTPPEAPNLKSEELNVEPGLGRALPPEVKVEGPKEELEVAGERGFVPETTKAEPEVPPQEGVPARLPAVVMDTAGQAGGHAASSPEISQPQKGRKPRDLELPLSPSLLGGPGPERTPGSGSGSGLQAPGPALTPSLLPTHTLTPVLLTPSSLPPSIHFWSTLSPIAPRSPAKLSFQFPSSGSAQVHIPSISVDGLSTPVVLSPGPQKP
Method in brief: as §1

GABPA = target: T3, GABPA (Homo sapiens, UniProt Q06546 1-454); details: protein: recombinant; tags: N-terminal GST; dsDNA, one strand shown
T3 sequence: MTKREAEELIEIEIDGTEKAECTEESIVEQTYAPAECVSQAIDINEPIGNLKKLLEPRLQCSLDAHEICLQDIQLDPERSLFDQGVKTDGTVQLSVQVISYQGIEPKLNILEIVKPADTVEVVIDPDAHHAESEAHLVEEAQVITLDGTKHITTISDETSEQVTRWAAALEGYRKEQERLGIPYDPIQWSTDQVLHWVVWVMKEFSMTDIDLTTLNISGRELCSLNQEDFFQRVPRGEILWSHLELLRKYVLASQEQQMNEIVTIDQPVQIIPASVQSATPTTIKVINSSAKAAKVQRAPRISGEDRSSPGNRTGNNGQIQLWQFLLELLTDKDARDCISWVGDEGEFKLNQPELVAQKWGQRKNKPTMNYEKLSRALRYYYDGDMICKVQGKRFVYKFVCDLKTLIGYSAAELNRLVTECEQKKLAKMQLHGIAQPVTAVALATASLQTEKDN
Method in brief: as §1

ERG = target: T4, ERG (Homo sapiens, UniProt P11308 1-479); details: protein: recombinant; tags: N-terminal GST; dsDNA, one strand shown
T4 sequence: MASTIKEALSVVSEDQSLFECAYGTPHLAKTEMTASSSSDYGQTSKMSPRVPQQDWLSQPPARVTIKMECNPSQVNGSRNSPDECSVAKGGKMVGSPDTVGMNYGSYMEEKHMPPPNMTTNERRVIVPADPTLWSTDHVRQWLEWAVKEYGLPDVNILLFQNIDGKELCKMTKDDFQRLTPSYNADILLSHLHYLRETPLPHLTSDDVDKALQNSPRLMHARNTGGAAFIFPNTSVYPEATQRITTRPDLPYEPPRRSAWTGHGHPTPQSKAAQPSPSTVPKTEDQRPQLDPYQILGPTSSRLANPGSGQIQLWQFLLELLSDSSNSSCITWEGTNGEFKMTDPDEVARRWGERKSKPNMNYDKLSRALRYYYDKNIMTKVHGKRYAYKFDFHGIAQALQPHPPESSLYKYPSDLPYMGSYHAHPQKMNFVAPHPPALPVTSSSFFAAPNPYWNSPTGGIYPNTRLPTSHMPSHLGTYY
Method in brief: as §1

ELF1 = ELF1 (Homo sapiens, UniProt P32519 1-619); details: protein: recombinant; tags: N-terminal GST; dsDNA, one strand shown
ELF1, sequence (P32519 whole entry): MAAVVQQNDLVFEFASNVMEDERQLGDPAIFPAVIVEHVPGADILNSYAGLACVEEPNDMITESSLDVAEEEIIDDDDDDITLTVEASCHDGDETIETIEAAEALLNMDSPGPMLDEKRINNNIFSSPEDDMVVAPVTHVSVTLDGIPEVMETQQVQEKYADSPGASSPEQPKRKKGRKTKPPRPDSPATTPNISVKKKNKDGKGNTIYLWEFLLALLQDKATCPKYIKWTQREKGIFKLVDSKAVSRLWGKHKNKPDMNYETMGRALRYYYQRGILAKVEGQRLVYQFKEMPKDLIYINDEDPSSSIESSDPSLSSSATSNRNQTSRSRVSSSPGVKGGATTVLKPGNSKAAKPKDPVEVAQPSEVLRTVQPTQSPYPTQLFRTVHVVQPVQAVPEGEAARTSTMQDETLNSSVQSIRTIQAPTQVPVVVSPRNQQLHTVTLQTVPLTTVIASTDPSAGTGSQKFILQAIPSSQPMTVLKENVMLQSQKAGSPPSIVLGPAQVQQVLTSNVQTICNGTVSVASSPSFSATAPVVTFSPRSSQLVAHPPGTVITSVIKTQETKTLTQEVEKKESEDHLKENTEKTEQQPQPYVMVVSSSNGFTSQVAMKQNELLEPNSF
Method in brief: as §1

EHF = target: T5, EHF (Homo sapiens, UniProt Q9NZC4 1-300); details: protein: recombinant; tags: N-terminal GST; dsDNA, one strand shown
T5 sequence: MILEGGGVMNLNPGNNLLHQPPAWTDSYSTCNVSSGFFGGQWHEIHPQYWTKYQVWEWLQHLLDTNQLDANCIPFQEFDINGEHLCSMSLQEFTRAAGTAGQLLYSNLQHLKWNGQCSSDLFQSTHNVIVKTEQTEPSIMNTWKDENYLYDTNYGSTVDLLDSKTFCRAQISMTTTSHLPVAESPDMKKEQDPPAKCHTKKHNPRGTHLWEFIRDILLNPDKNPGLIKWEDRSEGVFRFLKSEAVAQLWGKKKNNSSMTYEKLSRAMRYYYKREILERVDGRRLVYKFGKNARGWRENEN
Method in brief: as §1

SPI1 = SPI1 (Homo sapiens, UniProt P17947 1-270); details: protein: recombinant; tags: N-terminal GST; dsDNA, one strand shown
Method in brief: as §1

SPIB = SPIB (Homo sapiens, UniProt Q01892 1-262); details: protein: recombinant; tags: N-terminal GST; dsDNA, one strand shown
SPIB, sequence (Q01892 whole entry): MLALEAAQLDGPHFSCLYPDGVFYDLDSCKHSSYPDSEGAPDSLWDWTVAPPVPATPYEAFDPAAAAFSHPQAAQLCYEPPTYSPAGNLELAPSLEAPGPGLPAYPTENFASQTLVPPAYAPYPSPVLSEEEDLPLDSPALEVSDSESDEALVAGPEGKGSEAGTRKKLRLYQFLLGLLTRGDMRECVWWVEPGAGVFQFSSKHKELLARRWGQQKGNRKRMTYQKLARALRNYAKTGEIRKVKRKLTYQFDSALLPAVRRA
Method in brief: as §1

ELK3 = target: T6, ELK3 (Homo sapiens, UniProt P41970 1-407); details: protein: recombinant; tags: N-terminal GST; dsDNA, one strand shown
T6 sequence: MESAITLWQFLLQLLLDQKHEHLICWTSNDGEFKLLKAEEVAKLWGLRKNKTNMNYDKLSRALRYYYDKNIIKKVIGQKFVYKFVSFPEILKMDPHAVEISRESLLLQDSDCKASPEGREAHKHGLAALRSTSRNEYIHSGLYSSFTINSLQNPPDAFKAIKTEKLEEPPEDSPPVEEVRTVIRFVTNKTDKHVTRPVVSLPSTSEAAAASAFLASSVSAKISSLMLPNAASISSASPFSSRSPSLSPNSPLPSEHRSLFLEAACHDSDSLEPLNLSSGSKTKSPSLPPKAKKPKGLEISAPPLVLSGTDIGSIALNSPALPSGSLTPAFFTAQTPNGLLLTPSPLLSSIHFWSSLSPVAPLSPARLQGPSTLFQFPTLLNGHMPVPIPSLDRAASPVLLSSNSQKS
Method in brief: as §1

FEV = target: T7, FEV (Homo sapiens, UniProt Q99581 1-238); details: protein: recombinant; tags: N-terminal GST; dsDNA, one strand shown
T7 sequence: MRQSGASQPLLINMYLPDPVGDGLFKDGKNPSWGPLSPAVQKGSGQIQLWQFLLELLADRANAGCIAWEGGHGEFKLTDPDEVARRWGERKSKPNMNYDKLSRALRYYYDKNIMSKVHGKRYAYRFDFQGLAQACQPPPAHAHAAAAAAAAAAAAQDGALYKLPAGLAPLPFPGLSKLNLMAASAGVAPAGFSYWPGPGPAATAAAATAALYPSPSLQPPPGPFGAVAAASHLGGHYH
Method in brief: as §1

ETV5 = ETV5 (Homo sapiens, UniProt P41161 1-510); details: protein: recombinant; tags: N-terminal GST; dsDNA, one strand shown
ETV5, sequence (P41161 whole entry): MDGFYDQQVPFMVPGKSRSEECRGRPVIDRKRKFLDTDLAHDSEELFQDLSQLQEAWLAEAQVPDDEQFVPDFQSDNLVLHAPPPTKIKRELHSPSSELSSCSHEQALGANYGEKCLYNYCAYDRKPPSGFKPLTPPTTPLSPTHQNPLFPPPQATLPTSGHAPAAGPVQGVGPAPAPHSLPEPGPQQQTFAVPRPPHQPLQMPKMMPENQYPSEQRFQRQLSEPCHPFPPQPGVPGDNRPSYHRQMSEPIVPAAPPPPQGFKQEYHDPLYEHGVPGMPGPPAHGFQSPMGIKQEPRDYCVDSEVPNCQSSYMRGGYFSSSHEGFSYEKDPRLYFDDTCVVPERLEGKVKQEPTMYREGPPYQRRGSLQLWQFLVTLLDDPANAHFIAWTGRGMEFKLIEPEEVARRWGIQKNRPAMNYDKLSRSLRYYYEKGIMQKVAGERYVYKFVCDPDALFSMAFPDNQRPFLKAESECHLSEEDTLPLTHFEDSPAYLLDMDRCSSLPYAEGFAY
Method in brief: as §1

HSF1 = HSF1 (Homo sapiens, UniProt Q00613 1-529); details: protein: recombinant; tags: N-terminal GST; chain copies: 3; dsDNA, one strand shown
HSF1, sequence (Q00613 whole entry): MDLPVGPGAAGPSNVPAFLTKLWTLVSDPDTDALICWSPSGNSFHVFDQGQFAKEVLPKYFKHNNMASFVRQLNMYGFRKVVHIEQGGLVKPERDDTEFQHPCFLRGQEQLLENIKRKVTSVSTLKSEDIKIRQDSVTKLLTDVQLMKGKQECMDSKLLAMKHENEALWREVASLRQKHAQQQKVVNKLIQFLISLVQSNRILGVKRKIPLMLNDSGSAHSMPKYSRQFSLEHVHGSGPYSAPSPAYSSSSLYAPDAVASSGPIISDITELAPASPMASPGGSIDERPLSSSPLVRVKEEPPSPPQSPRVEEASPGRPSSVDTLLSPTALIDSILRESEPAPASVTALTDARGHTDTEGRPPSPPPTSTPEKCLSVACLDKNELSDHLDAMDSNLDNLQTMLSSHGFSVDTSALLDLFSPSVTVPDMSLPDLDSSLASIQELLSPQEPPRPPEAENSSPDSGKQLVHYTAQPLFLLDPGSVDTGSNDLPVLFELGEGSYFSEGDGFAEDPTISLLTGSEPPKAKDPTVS
Method in brief: as §1

SPIC = target: T8, SPIC (Homo sapiens, UniProt Q8N5J4 1-248); details: protein: recombinant; tags: N-terminal GST; dsDNA, one strand shown
T8 sequence: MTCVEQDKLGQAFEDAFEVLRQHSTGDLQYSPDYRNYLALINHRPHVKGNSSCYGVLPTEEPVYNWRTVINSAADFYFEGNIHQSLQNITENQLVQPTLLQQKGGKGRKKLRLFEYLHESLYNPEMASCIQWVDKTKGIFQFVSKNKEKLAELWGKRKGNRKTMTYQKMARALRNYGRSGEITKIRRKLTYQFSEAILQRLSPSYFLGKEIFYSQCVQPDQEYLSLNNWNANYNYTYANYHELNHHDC
Method in brief: as §1

ELF4 = ELF4 (Homo sapiens, UniProt Q99607 1-663); details: protein: recombinant; tags: N-terminal GST; dsDNA, one strand shown
ELF4, sequence (Q99607 whole entry): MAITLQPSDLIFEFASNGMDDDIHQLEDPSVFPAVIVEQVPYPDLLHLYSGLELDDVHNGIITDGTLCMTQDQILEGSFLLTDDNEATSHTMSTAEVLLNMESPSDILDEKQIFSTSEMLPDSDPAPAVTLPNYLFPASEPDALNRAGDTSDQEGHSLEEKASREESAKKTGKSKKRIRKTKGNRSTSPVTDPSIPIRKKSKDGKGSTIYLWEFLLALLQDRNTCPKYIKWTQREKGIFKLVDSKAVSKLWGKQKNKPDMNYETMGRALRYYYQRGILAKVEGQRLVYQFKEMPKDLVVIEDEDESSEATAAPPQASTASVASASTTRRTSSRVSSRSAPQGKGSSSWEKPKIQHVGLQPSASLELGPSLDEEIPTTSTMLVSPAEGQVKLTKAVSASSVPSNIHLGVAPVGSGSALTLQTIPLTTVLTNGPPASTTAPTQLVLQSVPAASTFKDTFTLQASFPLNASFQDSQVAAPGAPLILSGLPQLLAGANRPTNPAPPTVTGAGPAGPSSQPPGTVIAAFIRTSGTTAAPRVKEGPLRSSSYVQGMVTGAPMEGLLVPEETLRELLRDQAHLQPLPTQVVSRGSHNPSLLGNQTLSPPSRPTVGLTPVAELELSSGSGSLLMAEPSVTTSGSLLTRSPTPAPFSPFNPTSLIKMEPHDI
Method in brief: as §1

ELK4 = target: T9, ELK4 (Homo sapiens, UniProt P28324-2 1-405); details: protein: recombinant; tags: N-terminal GST; dsDNA, one strand shown
T9 sequence: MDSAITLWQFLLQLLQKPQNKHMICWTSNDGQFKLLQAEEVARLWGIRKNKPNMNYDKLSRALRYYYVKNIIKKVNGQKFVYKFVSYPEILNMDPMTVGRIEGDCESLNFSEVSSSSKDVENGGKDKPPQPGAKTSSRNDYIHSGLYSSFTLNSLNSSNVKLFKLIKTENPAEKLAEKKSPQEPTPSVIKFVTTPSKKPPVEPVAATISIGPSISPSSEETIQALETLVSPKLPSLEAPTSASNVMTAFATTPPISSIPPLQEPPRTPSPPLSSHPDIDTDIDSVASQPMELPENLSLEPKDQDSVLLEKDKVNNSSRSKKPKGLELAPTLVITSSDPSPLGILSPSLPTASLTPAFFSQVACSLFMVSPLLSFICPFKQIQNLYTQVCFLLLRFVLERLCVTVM
Method in brief: as §1

ETV2 = target: T10, ETV2 (Homo sapiens, UniProt O00321 1-342); details: protein: recombinant; tags: N-terminal GST; dsDNA, one strand shown
T10 sequence: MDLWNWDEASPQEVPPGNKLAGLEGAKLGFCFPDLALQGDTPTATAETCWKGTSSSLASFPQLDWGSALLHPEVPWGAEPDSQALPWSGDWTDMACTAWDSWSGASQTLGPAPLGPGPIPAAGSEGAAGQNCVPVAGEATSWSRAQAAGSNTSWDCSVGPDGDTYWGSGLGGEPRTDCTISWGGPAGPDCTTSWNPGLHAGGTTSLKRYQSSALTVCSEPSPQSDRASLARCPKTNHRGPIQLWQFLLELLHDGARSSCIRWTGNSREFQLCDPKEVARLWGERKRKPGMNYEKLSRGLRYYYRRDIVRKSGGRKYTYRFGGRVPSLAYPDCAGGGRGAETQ
Method in brief: as §1

ELF3 = target: T11, ELF3 (Homo sapiens, UniProt P78545 1-371); details: protein: recombinant; tags: N-terminal GST; dsDNA, one strand shown
T11 sequence: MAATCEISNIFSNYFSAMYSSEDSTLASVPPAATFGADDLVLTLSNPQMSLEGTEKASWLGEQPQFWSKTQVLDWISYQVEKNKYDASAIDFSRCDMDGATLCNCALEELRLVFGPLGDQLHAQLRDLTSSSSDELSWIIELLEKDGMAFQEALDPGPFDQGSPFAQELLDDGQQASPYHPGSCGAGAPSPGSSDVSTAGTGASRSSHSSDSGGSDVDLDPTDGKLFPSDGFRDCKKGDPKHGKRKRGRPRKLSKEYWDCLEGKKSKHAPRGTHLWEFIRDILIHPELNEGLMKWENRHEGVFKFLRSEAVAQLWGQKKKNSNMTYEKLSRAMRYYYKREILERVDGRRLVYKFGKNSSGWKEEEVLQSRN
Method in brief: as §1

ETV1 = ETV1 (Homo sapiens, UniProt P50549 1-477); details: protein: recombinant; tags: N-terminal GST; dsDNA, one strand shown
ETV1, sequence (P50549 whole entry): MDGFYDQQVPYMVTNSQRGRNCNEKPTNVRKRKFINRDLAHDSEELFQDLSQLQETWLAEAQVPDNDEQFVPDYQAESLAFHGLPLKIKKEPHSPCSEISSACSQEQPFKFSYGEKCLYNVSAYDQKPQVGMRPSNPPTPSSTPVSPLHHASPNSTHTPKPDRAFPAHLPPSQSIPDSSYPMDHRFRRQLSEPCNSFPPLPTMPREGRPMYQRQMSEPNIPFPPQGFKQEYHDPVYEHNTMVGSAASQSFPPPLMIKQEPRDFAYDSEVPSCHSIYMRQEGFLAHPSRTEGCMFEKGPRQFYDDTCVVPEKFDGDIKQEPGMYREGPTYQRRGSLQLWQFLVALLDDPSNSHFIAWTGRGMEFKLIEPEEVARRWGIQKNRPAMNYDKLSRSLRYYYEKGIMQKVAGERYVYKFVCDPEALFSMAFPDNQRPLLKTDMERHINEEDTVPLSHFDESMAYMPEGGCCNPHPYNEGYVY
Method in brief: as §1

Sequence: GTCTCT
- binding signal (FLI1): 1.41 fold enrichment (6-mer frequency, TF over GST control)
- binding signal (ELK1): 1.26 fold enrichment (6-mer frequency, TF over GST control)
- binding signal (GABPA): 1.31 fold enrichment (6-mer frequency, TF over GST control)
- binding signal (ERG): 1.33 fold enrichment (6-mer frequency, TF over GST control)
- binding signal (ELF1): 1.29 fold enrichment (6-mer frequency, TF over GST control)
- binding signal (EHF): 1.19 fold enrichment (6-mer frequency, TF over GST control)
- binding signal (SPI1): 1.32 fold enrichment (6-mer frequency, TF over GST control)
- binding signal (SPIB): 1.25 fold enrichment (6-mer frequency, TF over GST control)
- binding signal (ELK3): 1.14 fold enrichment (6-mer frequency, TF over GST control)
- binding signal (FEV): 1.15 fold enrichment (6-mer frequency, TF over GST control)
- binding signal (ETV5): 1.14 fold enrichment (6-mer frequency, TF over GST control)
- binding signal (HSF1): 1.12 fold enrichment (6-mer frequency, TF over GST control)
- binding signal (SPIC): 1.33 fold enrichment (6-mer frequency, TF over GST control)
- binding signal (ELF4): 1.33 fold enrichment (6-mer frequency, TF over GST control)
- binding signal (ELK4): 1.18 fold enrichment (6-mer frequency, TF over GST control)
- binding signal (ETV2): 1.24 fold enrichment (6-mer frequency, TF over GST control)
- binding signal (ELF3): 1.11 fold enrichment (6-mer frequency, TF over GST control)
- binding signal (ETV1): 1.27 fold enrichment (6-mer frequency, TF over GST control)
